# GLS inh: inhibitors of human glutaminase (GLS) | O94925 | 0.21% of 410,000 active | Potency, µM (titrated, usually from 45.5 µM), for inactives: at the top dose activity change, negative = inhibition, most hits filed as inhibitors | AID 624170 | GLS enzymatic activity, qHTS titration; note: % is set by controls: 0 for no effect and ±100 for the full control effect
#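 hKGA in 45 mM KH2PO4 (pH 8.2), 0.02% Tween-20 with compound, then 1mM L-Glutamine (stock as added) plus glutamate oxidase/HRP/Amplex red coupling mix. Fluorescence read initially and after 30 min at RT; signal change reflects glutamate formation.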
# G9a inh: blocks human histone lysine methyltransferase G9a. Q96KQ7. G9a H3K9 monomethylation, AlphaScreen, 2 h. Potency, µM (highest dose often 102 µM), without a hit: top-dose activity, negative = inhibition, hits mostly inhibitors. 8.8% of 350,000 active. AID 504332; note: % is set by controls: 0 for no effect and ±100 for the full control effect; nearly all actives have a fitted effect of over 75% in size
# Target sequence (Q96KQ7 913-1193 limits assumed): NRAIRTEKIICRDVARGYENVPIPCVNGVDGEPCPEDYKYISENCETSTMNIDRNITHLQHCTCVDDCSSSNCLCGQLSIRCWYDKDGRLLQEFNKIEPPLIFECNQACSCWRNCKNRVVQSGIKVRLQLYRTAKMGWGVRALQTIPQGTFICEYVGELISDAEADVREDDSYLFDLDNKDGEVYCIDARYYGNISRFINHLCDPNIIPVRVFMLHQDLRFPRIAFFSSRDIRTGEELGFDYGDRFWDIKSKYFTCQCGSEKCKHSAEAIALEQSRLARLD
#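 AlphaScreen read-out: biotin-H3K9 peptide (500 nM) methylation by 20 nM enzyme with 20 uM SAM, 2 h at room temperature after 15 min compound preincubation; anti-monomethyl H3K9 antibody plus donor/acceptor beads, 10 min dark.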
# BAZ2B block: BAZ2B (human) inhibition | 4.4% of 360,000 active | Potency, µM (doses to about 114 µM), without a hit: top-dose activity change, negative = inhibition, most hits filed as inhibitors | Q9UIF8 | AlphaScreen BAZ2B-H3K14Ac peptide displacement; note: % is set by controls: 0 for no effect and ±100 for the full control effect; nearly all actives have a fitted effect of over 60% in size
#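 BAZ2B 50 nM plus b-H3(5-23)K14Ac 50 nM, PBS pH 7.4/0.01% Tween-20, 30 min RT; compound added (max 110 uM), 30 min RT; streptavidin donor/Ni-chelate acceptor beads 10 ug/mL final, 20 min dark; AlphaScreen read.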
# JMJD2A Tudor inh: inhibitors of human JMJD2A Tudor domain. O75164. Potency, µM (highest dose often 114 µM), without a hit: at the top dose activity change, negative = inhibition, most hits filed as inhibitors. AlphaScreen JMJD2A-Tudor / H3K4me3 peptide binding. 4.4% of 390,000 active. AID 504339; note: % is set by controls: 0 for no effect and ±100 for the full control effect; nearly all actives have a fitted effect of over 50% in size
# HP1b binding inh: inhibitors of HP1-beta chromodomain binding to methylated histone tails | P83916 | AlphaScreen HP1-beta / biotin-H3K9me3 peptide binding | Potency, µM (series often up to 114 µM), for the others: at the top dose activity change, negative = inhibition, hits mostly inhibitors | 0.56% of 390,000 active | AID 540317; note: nearly all actives have a fitted effect of over 70% in size
# Target sequence (P83916 whole entry, looked up): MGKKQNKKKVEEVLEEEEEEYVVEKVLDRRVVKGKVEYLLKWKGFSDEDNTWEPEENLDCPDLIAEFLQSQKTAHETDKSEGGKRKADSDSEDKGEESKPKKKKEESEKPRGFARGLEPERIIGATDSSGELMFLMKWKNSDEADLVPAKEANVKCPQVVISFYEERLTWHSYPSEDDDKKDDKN
#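 Compound inhibition of the preformed complex between 50 nM HP1-beta and 50 nM biotinylated H3K9me3 peptide was read by AlphaScreen. Buffer was PBS pH 7.4 with 0.01% Tween-20. Incubations ran 30 min at room temperature, with 10 ug/mL donor/acceptor beads.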
# Active calls of the source: *; ? = inconclusive; nt = not tested or not shown; ! = not active in a repeat; [ ] = dose if it differs, or a comment. Most compounds without a hit are left out; they make up all but 10% or so of the library. Calls come from the whole dose curve; as a rule, active = well fitted curve in the direction sought with a large enough effect; inconclusive = small, poorly fitted or top-dose-only effect, or another doubt; inactive = no such curve, though single readings can be large; an effect the other way counts as inactive or inconclusive. Potency is the fitted concentration of half-maximal effect.
SMILES,GLS inh,G9a inh,BAZ2B block,JMJD2A Tudor inh,HP1b binding inh
CC(=O)OC1CC[C@@]2(C)C(=CC(=O)C3C4CCC(OC(C)=O)[C@@]4(C)CCC32)C1 (some centres undefined),-16.1%,nt,nt,-3.2%,2.8%
CCOP(=O)(NC(C)C)Oc1ccc(SC)c(C)c1 (centres undefined),6.8%,nt,nt,-9.1%,37.8%
S=c1[nH]nc(-c2ccccc2)n1C1C=CCCC1 (centres undefined),?,?,-3.1%,3.16µM*,5.0%
COCCCn1c(-c2ccc(OC)cc2)cc(C(=O)NC2CCCCCCC2)c1C,-12.2%,-12.2%[59 µM],?,?,-7.1%
CN(C)c1ccc(/C=C/[N+](=O)[O-])cc1,-13.3%,70.8µM*,-6.3%,-4.1%,2.5%[57 µM]
Cc1ccc(N2C(=O)NC(=O)/C(=C\C=C\c3ccco3)C2=O)cc1C,0.5%,10µM*,44.7µM*,?,?
CCOc1ccc(Nc2c(S(=O)(=O)c3ccc(C)cc3)cnc3ccccc23)cc1,-0.4%,-34.0%[59 µM],?,?,9.0%
Oc1cc2c(cc1O)[C@H]1c3ccccc3CNC1CC2 (some centres undefined),nt,0.501µM*,nt,nt,nt
C=CCN1CC[C@@]2(C)c3cc(O)ccc3CC1[C@@H]2C,44.7%,44.7µM*!,1.5%,-24.1%,28.9%
O=C(c1cccc(C(F)(F)F)c1)C1CCCN(Cc2ncc[nH]2)C1 (centres undefined),-13.0%,16.4%[0.501 µM],-10.3%,-9.8%,41.9%
O=C(Nc1ccc(F)cc1)OC1CN2CCC1CC2 (centres undefined),-7.8%,nt,-2.4%,-2.1%,9.5%
COC(=O)CSc1n[nH]c(=S)s1,-1.7%,7.94µM*,-28.5%,?,28.2µM*
COc1ccc(CN2CCN(Cc3ccccc3F)CC2)cc1,-10.3%,3.98µM*,17.8µM*,3.16µM*,17.8µM*
CC(C)CN(CC(C)C)c1ccc(C=C2C(=O)NC(=S)NC2=O)cc1[N+](=O)[O-],-15.9%,?,35.5µM*,35.5µM*,-83.9%
COc1cc2c(cc1/C=C/[N+](=O)[O-])OCO2,1.7%,?,-29.9%,-22.8%,44.4%
COc1ccc(-n2nnnc2C(c2cc3ccccc3o2)N2CCC(n3c(=O)[nH]c4ccccc43)CC2)cc1 (centres undefined),-1.5%,nt,nt,nt,nt
NC(=O)c1cn(C2CCCCC2)c2ccccc2c1=O,-5.4%,14.2%,-8.7%,-0.7%,36.1%
CN1CCN(Cc2nc3ccccc3c(=O)[nH]2)CC1,1.6%,?,-24.8%,-10.6%,15.4%
CCC(CC)NC1CCCCC1OC (centres undefined),60.4%,?,?,50.1µM*,18.6%
COc1ccc(CCNC(C)CCc2ccc(OC)cc2)cc1 (centres undefined),2.0%,?,?,0.0%,9.4%
O=C1NC(=O)N(c2ccccc2)C(=O)/C1=C/C=C/c1ccco1,27.7%,35.5µM*,-35.2%,-29.1%,-19.0%
O=C1NC(=S)N(C2CC2)C(=O)/C1=C/c1ccc2c(c1)CCN2CCCCl,-2.9%,11.2µM*,31.6µM*,44.7µM*,?
C=CCN1C(=O)NC(=O)/C(=C/C=C/c2ccccc2)C1=O,-13.1%,8.91µM*,?,-21.0%,?
OCc1cnc[nH]1,5.9%,11.9µM*!,-24.3%,?,9.7%
Cc1ccc(OCC(=O)NS(=O)(=O)c2ccccc2)cc1,-13.3%,?,-25.6%,9.0%,32.8%
SMILES,GLS inh,G9a inh,BAZ2B block,JMJD2A Tudor inh,HP1b binding inh
COc1ccc(N=Cc2c(O)n(-c3ccc(C)cc3)c(=O)[nH]c2=O)cc1,-6.3%,8.8%,5.4%,-7.0%,57.1%
CCC(C)N1C(=O)/C(=C\c2cc3c4c(c2)CCCN4CCC3)C(=O)NC1=S (centres undefined),-3.7%,44.7µM*,?,14.1µM*,?
O=[N+]([O-])c1c(Cl)c(Cl)cc(Cl)c1Cl,-17.6%[99.4 µM],nt,nt,nt,nt
Cn1cc(C(=O)OCC(=O)NC2(C#N)CCCCC2)c2ccccc21,0.5%,-38.8%,-7.4%,-13.7%,24.5%
Cc1cccc(N2C(=O)NC(=O)C3(Cc4cc(C)ccc4N(C)C3)C2=O)c1 (centres undefined),-0.4%,10µM*,-21.3%,-3.8%[11.4 µM],62.5%
Nc1nc(/C(=C/CC(=O)O)C(=O)NC2C(=O)N3C(C(=O)O)=CCSC23)cs1 (centres undefined),25.1µM*,-9.7%[2.33 µM],nt,nt,nt
COC1CCCCC1NCCc1ccccc1 (centres undefined),9.1%,?,-29.9%,?,?
S=c1[nH]nc(-c2ccccc2)n1CC1CCCO1 (centres undefined),-0.4%,?,-1.2%,39.8µM*,47.9%
Fc1ccccc1CCNCc1cccc2ccccc12,4.8%,-9.7%[59 µM],6.2%,-19.1%[57.1 µM],30.8%
O=C1NC(=O)N(CCc2ccc(F)cc2)C(=O)/C1=C\C=C\c1ccccc1,78.7%,?,-23.8%,-29.2%,22.7%
O=c1[nH]c2ccccc2n1C1CCN(C(c2cccs2)c2nnnn2Cc2ccccc2)CC1 (centres undefined),15.8%,nt,nt,nt,nt
Fc1ccc2c(c1)nnn2C1CCN(Cc2nnnn2CCc2ccccc2)CC1,13.1%,50.1µM*,?,-22.2%,27.4%
CCc1ccc(CN2CCN(C(=O)Cc3ccccc3)CC2)cc1,2.1%,22.4µM*,25.1µM*,20µM*,28.2µM*
c1ccc(CN2CCN(Cc3ccc4ccccc4c3)CC2)cc1,4.3%,1.41µM*,28.2µM*,0.794µM*,?
CCN(CC)c1ccc(CN2CC=C(c3ccc(F)cc3)CC2)cc1,-7.5%,44.7µM*,79.4µM*,50.1µM*,44.7µM*

# Screening data as filed in PubChem.
